# Test results published in ChEMBL document CHEMBL1961873, “Compounds: GSK PKIS; Assays: Nanosyn kinase panel” (2012).
# Values joined by “and” are separate entries in the source; they are usually repeats but may differ in a detail not shown here. Identical values can stand only once.
# What was measured:
# [1] = biological target: Serine/threonine-protein kinase MARK2 (Homo sapiens) (UniProt Q7KZI7); conditions: at 1 µM
# [2] = biological target: PAS domain-containing serine/threonine-protein kinase (Homo sapiens) (UniProt Q96RG2); conditions: at 0.1 µM
# [3] = biological target: PAS domain-containing serine/threonine-protein kinase (Homo sapiens) (UniProt Q96RG2); conditions: at 1 µM
# [4] = biological target: Phosphorylase b kinase gamma catalytic chain, skeletal muscle/heart isoform (Homo sapiens) (UniProt Q16816); conditions: at 0.1 µM
# [5] = biological target: Phosphorylase b kinase gamma catalytic chain, skeletal muscle/heart isoform (Homo sapiens) (UniProt Q16816); conditions: at 1 µM
# [6] = biological target: T1, Phosphorylase b kinase gamma catalytic chain, liver/testis isoform (Homo sapiens) (UniProt P15735); conditions: at 0.1 µM
# T1 sequence (whole entry): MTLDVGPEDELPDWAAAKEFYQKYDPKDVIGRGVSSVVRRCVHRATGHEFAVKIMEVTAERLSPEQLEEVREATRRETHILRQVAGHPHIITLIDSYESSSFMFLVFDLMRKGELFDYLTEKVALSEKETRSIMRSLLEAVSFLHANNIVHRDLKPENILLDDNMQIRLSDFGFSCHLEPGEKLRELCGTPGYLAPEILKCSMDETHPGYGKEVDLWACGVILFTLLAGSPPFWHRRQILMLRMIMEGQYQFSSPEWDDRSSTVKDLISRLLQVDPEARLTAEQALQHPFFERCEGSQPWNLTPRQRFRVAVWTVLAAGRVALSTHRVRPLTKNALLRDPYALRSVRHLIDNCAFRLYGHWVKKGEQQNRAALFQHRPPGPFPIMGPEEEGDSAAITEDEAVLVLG
# [7] = biological target: T1, Phosphorylase b kinase gamma catalytic chain, liver/testis isoform (Homo sapiens); conditions: at 1 µM
# [8] = biological target: Serine/threonine-protein kinase pim-1 (Homo sapiens) (UniProt P11309); conditions: at 0.1 µM
# [9] = biological target: Serine/threonine-protein kinase pim-1 (Homo sapiens) (UniProt P11309); conditions: at 1 µM
# [10] = biological target: Serine/threonine-protein kinase pim-2 (Homo sapiens) (UniProt Q9P1W9); conditions: at 0.1 µM
# [11] = biological target: Serine/threonine-protein kinase pim-2 (Homo sapiens) (UniProt Q9P1W9); conditions: at 1 µM
# [12] = biological target: Serine/threonine-protein kinase pim-3 (Homo sapiens) (UniProt Q86V86); conditions: at 0.1 µM
# [13] = biological target: Serine/threonine-protein kinase pim-3 (Homo sapiens) (UniProt Q86V86); conditions: at 1 µM
# [14] = biological target: T2, MAP kinase-activated protein kinase 5 (Homo sapiens) (UniProt Q8IW41); conditions: at 0.1 µM
# T2 sequence (whole entry): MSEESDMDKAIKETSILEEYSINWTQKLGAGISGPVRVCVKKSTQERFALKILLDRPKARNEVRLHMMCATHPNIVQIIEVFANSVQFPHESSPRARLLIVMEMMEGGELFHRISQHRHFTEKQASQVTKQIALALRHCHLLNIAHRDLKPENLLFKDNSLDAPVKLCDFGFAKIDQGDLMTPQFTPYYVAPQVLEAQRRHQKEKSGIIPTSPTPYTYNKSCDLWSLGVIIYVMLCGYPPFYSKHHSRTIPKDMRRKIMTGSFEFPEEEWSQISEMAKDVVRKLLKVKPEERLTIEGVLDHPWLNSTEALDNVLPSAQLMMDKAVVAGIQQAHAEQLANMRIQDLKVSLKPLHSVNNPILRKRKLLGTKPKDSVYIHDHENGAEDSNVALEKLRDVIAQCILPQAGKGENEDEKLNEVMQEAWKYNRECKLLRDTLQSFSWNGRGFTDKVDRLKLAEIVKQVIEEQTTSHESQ
# [15] = biological target: T2, MAP kinase-activated protein kinase 5 (Homo sapiens); conditions: at 1 µM
# [16] = biological target: Serine/threonine-protein kinase SIK1 (Homo sapiens) (UniProt P57059); conditions: at 0.1 µM
# [17] = biological target: Serine/threonine-protein kinase SIK1 (Homo sapiens) (UniProt P57059); conditions: at 1 µM
# [18] = biological target: Serine/threonine-protein kinase SIK2 (Homo sapiens) (UniProt Q9H0K1); conditions: at 0.1 µM
# [19] = biological target: Serine/threonine-protein kinase SIK2 (Homo sapiens) (UniProt Q9H0K1); conditions: at 1 µM
# [20] = biological target: T3, Serine/threonine-protein kinase TBK1 (Homo sapiens) (UniProt Q9UHD2); conditions: at 0.1 µM;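 also: values are the mean TBK1 inhibition, taken from the GSK PKIS screening data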
# T3 sequence (whole entry): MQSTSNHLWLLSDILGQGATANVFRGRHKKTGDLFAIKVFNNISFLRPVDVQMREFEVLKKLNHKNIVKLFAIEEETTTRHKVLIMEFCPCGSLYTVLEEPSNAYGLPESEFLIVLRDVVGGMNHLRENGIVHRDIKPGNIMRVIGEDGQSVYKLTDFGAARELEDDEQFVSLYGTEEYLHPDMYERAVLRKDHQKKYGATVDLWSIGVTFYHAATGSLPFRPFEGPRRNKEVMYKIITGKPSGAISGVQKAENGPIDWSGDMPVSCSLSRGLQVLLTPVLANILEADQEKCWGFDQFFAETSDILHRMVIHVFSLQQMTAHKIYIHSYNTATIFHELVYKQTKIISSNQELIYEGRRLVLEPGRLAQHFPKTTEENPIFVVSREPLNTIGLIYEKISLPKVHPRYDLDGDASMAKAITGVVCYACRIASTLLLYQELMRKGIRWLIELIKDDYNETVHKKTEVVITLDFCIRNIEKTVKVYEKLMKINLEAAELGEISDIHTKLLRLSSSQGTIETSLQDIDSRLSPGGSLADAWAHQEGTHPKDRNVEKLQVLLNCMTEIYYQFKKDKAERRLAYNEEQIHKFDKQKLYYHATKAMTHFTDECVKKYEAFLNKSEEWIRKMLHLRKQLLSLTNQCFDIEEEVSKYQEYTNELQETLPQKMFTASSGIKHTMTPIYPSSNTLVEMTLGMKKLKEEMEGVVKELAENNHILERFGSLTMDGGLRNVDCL
# Sequence of PAS domain-containing serine/threonine-protein kinase (Homo sapiens) (Q96RG2 whole entry, the tested form may be a part, canonical isoform): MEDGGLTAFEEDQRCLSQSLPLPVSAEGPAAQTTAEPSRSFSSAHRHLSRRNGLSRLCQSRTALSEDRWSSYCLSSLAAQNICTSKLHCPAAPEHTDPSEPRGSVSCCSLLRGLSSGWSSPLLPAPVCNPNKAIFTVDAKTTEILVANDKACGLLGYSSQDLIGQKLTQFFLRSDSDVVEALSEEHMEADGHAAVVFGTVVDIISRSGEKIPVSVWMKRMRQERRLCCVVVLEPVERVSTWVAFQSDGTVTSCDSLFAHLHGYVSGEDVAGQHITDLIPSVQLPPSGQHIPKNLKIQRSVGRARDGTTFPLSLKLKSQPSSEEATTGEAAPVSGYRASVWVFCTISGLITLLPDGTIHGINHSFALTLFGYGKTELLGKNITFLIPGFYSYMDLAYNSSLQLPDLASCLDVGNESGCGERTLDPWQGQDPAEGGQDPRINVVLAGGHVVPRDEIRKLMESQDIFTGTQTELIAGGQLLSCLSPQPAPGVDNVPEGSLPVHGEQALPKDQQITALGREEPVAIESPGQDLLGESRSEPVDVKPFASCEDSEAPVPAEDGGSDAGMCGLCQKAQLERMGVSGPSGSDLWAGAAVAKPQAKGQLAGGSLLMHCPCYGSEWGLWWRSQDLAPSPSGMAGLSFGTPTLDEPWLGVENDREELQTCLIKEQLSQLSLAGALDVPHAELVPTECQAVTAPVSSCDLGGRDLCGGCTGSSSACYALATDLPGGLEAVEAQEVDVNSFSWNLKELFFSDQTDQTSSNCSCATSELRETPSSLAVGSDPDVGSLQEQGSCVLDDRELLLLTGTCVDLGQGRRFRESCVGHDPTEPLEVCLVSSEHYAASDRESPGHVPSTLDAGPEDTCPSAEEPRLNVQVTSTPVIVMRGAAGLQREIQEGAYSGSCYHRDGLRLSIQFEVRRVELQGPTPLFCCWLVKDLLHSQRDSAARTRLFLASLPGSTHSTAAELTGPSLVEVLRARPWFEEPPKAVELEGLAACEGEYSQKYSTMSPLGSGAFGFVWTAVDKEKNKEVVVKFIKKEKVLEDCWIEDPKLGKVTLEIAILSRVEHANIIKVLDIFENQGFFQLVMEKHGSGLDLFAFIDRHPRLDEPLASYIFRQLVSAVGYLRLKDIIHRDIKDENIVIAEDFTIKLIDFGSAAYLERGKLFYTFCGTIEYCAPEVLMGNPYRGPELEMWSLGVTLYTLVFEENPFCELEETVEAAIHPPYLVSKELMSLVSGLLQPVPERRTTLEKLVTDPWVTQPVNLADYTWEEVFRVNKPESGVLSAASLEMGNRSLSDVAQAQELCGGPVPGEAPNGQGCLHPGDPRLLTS
# Sequence of Phosphorylase b kinase gamma catalytic chain, skeletal muscle/heart isoform (Homo sapiens) (Q16816 whole entry, looked up, canonical isoform): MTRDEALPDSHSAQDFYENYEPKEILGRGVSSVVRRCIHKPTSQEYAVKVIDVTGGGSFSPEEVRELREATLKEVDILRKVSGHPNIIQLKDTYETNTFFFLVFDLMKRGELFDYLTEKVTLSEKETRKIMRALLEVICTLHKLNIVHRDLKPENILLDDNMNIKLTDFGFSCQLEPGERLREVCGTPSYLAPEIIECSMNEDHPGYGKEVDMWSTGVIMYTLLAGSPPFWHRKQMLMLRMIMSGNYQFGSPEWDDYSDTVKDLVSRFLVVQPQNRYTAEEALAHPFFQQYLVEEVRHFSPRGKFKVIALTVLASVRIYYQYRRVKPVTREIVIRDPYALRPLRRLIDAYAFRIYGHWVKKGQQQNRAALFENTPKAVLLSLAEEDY
# Sequence of Serine/threonine-protein kinase pim-2 (Homo sapiens) (Q9P1W9 whole entry, looked up): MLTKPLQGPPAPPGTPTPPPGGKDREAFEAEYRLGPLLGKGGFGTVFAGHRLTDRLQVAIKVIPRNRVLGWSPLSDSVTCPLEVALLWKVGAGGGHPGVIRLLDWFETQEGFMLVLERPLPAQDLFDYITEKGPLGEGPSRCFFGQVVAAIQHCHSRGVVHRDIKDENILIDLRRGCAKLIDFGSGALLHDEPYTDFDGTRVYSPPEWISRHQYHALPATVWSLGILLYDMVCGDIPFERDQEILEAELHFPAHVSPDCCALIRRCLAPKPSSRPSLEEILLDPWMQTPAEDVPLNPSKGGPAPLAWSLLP
# Sequence of Serine/threonine-protein kinase MARK2 (Homo sapiens) (Q7KZI7 whole entry, the tested form may be a part): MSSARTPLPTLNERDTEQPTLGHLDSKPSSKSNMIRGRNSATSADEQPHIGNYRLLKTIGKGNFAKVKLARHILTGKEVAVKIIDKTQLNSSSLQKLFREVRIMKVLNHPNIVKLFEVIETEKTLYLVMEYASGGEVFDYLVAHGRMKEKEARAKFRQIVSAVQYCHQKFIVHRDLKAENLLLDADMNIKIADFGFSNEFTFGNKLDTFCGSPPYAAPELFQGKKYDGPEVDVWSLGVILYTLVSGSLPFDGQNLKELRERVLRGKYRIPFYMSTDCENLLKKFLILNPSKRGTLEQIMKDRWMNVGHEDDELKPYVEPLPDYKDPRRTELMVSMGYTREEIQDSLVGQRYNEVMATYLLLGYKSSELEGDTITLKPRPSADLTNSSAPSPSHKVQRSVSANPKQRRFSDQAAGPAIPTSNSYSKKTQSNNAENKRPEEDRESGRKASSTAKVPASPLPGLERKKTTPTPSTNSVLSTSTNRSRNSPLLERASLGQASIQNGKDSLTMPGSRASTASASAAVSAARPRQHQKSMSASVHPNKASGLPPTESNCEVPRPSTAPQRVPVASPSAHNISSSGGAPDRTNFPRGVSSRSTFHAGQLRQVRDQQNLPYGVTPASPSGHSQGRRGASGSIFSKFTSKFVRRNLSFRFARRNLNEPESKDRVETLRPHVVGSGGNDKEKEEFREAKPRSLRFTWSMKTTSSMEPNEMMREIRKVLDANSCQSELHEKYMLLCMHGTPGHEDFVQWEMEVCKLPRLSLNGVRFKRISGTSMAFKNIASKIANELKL
# Sequence of Serine/threonine-protein kinase pim-1 (Homo sapiens) (P11309 whole entry, looked up): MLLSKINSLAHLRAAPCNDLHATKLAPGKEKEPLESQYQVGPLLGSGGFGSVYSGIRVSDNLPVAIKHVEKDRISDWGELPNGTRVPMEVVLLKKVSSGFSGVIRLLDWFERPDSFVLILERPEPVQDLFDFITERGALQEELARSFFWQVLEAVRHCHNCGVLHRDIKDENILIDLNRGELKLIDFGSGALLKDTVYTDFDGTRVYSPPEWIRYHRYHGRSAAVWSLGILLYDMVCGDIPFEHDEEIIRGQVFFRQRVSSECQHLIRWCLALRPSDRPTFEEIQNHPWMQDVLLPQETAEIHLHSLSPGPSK
# Sequence of Serine/threonine-protein kinase SIK2 (Homo sapiens) (Q9H0K1 whole entry, looked up): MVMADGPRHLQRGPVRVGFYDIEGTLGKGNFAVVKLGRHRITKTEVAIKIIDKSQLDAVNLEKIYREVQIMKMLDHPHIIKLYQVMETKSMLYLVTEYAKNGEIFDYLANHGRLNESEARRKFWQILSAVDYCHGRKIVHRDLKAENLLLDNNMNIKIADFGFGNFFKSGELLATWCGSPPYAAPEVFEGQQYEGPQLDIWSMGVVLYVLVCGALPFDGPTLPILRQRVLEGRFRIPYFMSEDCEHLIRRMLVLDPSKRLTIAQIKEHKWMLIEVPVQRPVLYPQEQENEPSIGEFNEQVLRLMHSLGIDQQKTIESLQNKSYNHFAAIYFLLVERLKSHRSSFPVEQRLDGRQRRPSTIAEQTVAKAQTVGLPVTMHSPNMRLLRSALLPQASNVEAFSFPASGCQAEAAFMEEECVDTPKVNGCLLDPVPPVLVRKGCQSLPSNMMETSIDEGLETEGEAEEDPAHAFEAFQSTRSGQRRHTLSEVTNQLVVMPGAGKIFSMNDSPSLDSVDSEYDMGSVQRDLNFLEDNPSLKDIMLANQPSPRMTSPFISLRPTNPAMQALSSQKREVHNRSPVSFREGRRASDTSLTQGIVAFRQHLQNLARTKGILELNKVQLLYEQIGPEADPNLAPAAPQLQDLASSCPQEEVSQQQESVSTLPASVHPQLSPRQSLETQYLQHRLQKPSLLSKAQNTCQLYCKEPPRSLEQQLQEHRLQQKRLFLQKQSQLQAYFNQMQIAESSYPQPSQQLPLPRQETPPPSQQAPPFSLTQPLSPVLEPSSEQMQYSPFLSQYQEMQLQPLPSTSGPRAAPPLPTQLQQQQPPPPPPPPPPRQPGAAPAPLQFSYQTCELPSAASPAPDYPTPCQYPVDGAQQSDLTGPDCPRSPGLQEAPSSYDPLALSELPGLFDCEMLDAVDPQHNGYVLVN
SMILES,inhibition [1],inhibition [2],inhibition [3],inhibition [4],inhibition [5],inhibition [6],inhibition [7],inhibition [8],inhibition [9],inhibition [10],inhibition [11],inhibition [12],inhibition [13],inhibition [14],inhibition [15],inhibition [16],inhibition [17],inhibition [18],inhibition [19],inhibition [20]
CCN1CCC(C(=O)Nc2n[nH]c3nnc(-c4cccc(F)c4F)cc23)CC1,1.95%,1.35%,0.26%,1.99%,4.68%,-0.86%,-1.05%,-0.82%,0.91%,0.04%,0.25%,-0.6%,2.08%,0.03%,-0.34%,-3.64%,0.15%,-2.38%,-0.5%,0.48%
NS(=O)(=O)c1ccc(N/N=C2\C(=O)Nc3ccc(C(=O)NCc4ccncc4)cc32)cc1,21.3%,0.76%,2.6%,5.19%,28.9%,4.99%,11.4%,1.75%,7.29%,0.12%,4.93%,1.9%,8.56%,1.84%,6.01%,3.99%,19.8%,6.03%,17.1%,3.83%
CCS(=O)(=O)c1ccc(OC)c(Nc2ncc(-c3cccc(C(C)=O)c3)o2)c1,-4.12%,0.37%,2.34%,1.7%,10.4%,3.37%,6.45%,0.82%,1.66%,-0.72%,-0.01%,0.38%,4.79%,1.84%,2%,6.02%,15.1%,3.14%,14%,0.54%
CCCNc1cccc(-n2ncc3c(N/N=C/c4ccncc4)ncnc32)c1,4.97%,1.18%,3.05%,2.76%,19.5%,2.56%,7.69%,0.64%,1.01%,1.23%,0.32%,3.58%,4.06%,0.95%,1.6%,3.14%,9.54%,-0.68%,21.1%,2.22%
CC1=C(C(=O)Nc2ccc3[nH]ncc3c2)C(c2ccc(F)cc2)N=C(c2ccc(C(F)(F)F)nc2)N1 (stereo not given),2.79%,-0.13%,-0.98%,0.36%,1.77%,1.74%,-0.23%,0.3%,-0.09%,0.44%,0.66%,0.08%,-1.05%,0.55%,0.22%,4.91%,4.39%,2.09%,4.41%,-0.16%
CCn1c(-c2nonc2N)nc2cncc(C(=O)NCCNC)c21,14%,0.06%,3.5%,4.55%,7.35%,5.01%,6.69%,46.4%,87%,1.81%,18.8%,26.3%,69.3%,1.39%,1.58%,3.17%,9.07%,2.51%,6.02%,4.08%
COc1cc(N2CCN(C(C)C)CC2)ccc1Nc1nc(Nc2cccc(F)c2C(=O)O)c2cc[nH]c2n1,3.36%,0.65%,0.52%,8.07%,39.8%,6.18%,19.9%,-0.13%,1.42%,0.01%,0.53%,1%,5.92%,1.35%,2.28%,2.77%,7.48%,5.27%,4.22%,4.45%
Nc1ncnc2occ(-c3ccc(NC(=O)Nc4cc(C(F)(F)F)ccc4F)cc3)c12,2.65% and 0.89%,0.79% and 0.18%,0.2% and -0.5%,0.08% and -0.25%,4.52% and 6.47%,2.69% and -2.51%,-1.12% and -5.1%,0.97% and 0.53%,1.19% and 2.46%,0.22% and 0.7%,0.09% and 1.14%,0.34% and 0.04%,-1.35% and 1.44%,-0.03% and -0.81%,-1.65% and -0.72%,5.31% and -3.84%,6.74% and 3.25%,6.29% and -4.61%,1.48% and -6.22%,0.47% and 0.44%
CS(=O)(=O)CCNCc1ccc(-c2ccc3ncnc(Nc4ccc(OCc5ccccc5)cc4)c3c2)o1,1.67%,0.96%,0.95%,4.83%,4.75%,4.78%,4.2%,1.47%,1.03%,0.19%,0.74%,0.79%,1.6%,1.45%,1.42%,4.11%,9.04%,3.65%,6.41%,3.64%
CC(C)c1ccc(-c2cc(-c3c[nH]nc3-c3ccccn3)ccn2)cc1,-0.26%,-0.36%,-1.24%,0.46%,1.25%,-0.69%,-0.76%,0.3%,-0.2%,-0.34%,-0.1%,0.23%,-0.66%,0.04%,-0.19%,0.32%,0.87%,-2.6%,-1.02%,0.97%
CC1(C)CC(n2cnc(-c3ccc(F)cc3)c2-c2ccnc(N)n2)CC(C)(C)N1,0.44%,-1.3%,-0.73%,3.51%,2.36%,-0.42%,-1.13%,0.93%,1.49%,0.4%,0.96%,-0.62%,0.93%,0.28%,0.93%,0.72%,3.05%,1.72%,1.15%,0.42%
CCS(=O)(=O)c1ccc(OC)c(Nc2ncc(-c3cccc(F)c3)o2)c1,2.64%,-0.05%,-0.06%,6.05%,24.7%,6.86%,8.13%,1.98%,4.66%,-0.96%,0.08%,0.31%,3.65%,2.11%,2.01%,7.36%,29.4%,8.6%,36.7%,5.98%
Cc1cc(O)cc(C)c1/C=C/c1cncc(C(=O)OC(C)(C)C)c1,1.18%,-0.08%,0.02%,3.95%,-7.1%,3.11%,1.25%,0.18%,0.23%,0.32%,1.55%,-1.42%,2.22%,0.68%,1.6%,18.8%,71.9%,10.5%,12.3%,2.04%
